# Measurements published in PubChem BioAssay (NCATS).
# Calls of active or inactive are those of the source. The rule behind the calls is not given here.
# Details: Ebola virus entry assay, reporter ratio channel; Channel type: primary
SMILES,AC50,outcome
O=C(Nc1ccccc1)OCC(CN1CCCCC1)OC(=O)Nc1ccccc1 (stereo not drawn),10 µM (active),–
CCCCOc1cc(C(=O)NCCN(CC)CC)c2ccccc2n1,10 µM (active),–
CC(N)C(=O)OC(C)(C)Cc1ccc(Cl)cc1 (stereo not drawn),14.1 µM (active),–
CCN(CC)CCOc1ccccc1C(=O)CCc1ccccc1,14.1 µM (active),–
CN1CCC(N(Cc2cccs2)c2ccccc2)CC1,3.16 µM (active),–
O=C1NC2CCCCN2C12CCN(CCCN1c3ccccc3CCc3ccc(Cl)cc31)CC2 (stereo not drawn),3.16 µM (active),–
CCCCC1C(=O)N(c2ccccc2)N(c2ccc(O)cc2)C1=O (stereo not drawn),39.8 µM (active),–
CCCCOc1ccc(C(=O)CCN2CCCCC2)cc1,31.6 µM (active),–
CN(C)CCCN1c2ccccc2Sc2ccc(C(F)(F)F)cc21,2.82 µM (active),–
C[C@]12CCC(=O)C=C1C=C[C@@H]1[C@@H]2CC[C@@]2(C)[C@H]1CC[C@@]21CCC(=O)O1,39.8 µM (active),–
O=C(O)c1cn(-c2ccc(F)cc2)c2cc(N3CCNCC3)c(F)cc2c1=O,–,inactive
c1cc(CN2CCCCC2)cc(OCCCNc2nc3ccccc3s2)c1,12.6 µM (active),–
Cc1cccc(N(C)C(=S)Oc2ccc3c(c2)C2CCC3C2)c1 (stereo not drawn),39.8 µM (active),–
CNCCC(Oc1ccccc1OC)c1ccccc1 (stereo not drawn),17.8 µM (active),–
CN1CCCN(C(c2ccccc2)c2ccc(Cl)cc2)CC1 (stereo not drawn),3.16 µM (active),–
CCCCOc1ccc(OCCCN2CCOCC2)cc1,22.4 µM (active),–
OCc1cc(C(O)CNCCCCCCOCCCCc2ccccc2)ccc1O (stereo not drawn),7.08 µM (active),–
CC(Oc1c(Cl)cccc1Cl)C1=NCCN1 (stereo not drawn),39.8 µM (active),–
CN(C)CCOC1=Cc2ccccc2Sc2ccc(Cl)cc21,12.6 µM (active),–

SMILES,AC50,outcome
CC(C)(C)C(=O)OCOC(=O)C1N2C(=O)CC2S(=O)(=O)C1(C)C (stereo not drawn),3.16 µM (active),–
CN1CCN(CCC(=O)N2c3ccccc3Sc3ccc(C(F)(F)F)cc32)CC1,2.82 µM (active),–
CCN(CC)CCCC(C)Nc1c2ccc(Cl)cc2nc2ccc(OC)cc12 (stereo not drawn),25.1 µM (active),–
Cc1ccc(N(CC2=NCCN2)c2cccc(O)c2)cc1,31.6 µM (active),–
CCC(CN)=C(c1ccccc1)c1ccccc1,17.8 µM (active),–
COc1ccc2c(c1)c(CC(=O)O)c(C)n2C(=O)c1ccc(Cl)cc1,–,inactive
CC1=C(C)C(=O)C(C(CCCCCC(=O)O)c2ccccc2)=C(C)C1=O (stereo not drawn),–,inactive
Fc1ccc(C(c2ccc(F)cc2)N2CCN(C/C=C/c3ccccc3)CC2)cc1,11.2 µM (active),–
CCc1cccc(N(C)C(N)=Nc2cccc3ccccc23)c1,14.1 µM (active),–
c1ccc2c(c1)CCc1ccccc1N2,–,inactive
COc1ccc(-n2nc(CCC(=O)N(C)O)cc2-c2ccc(Cl)cc2)cc1,10 µM (active),–
CCc1ccc(C(=O)C(C)CN2CCCCC2)cc1 (stereo not drawn),28.2 µM (active),–
CN1CCCN=C1COC(=O)C(O)(c1ccccc1)C1CCCCC1 (stereo not drawn),12.6 µM (active),–
O=c1[nH]c2ccccc2n1CCCN1CCN(C(c2ccccc2)c2ccccc2)CC1,3.98 µM (active),–
OC(CCN1CCCCC1)(c1ccccc1)c1ccccc1,28.2 µM (active),–
NC(=O)C1(N2CCCCC2)CCN(CCCN2c3ccccc3CCc3ccc(Cl)cc32)CC1,3.55 µM (active),–
CC(CC1c2ccccc2CCc2ccccc21)CN(C)C (stereo not drawn),3.98 µM (active),–
Oc1ccc(CCNCCCCCCNCCc2ccccc2)cc1O,1 µM (active),–
CN(C)CCOC(c1ccccc1)c1ccc(Br)cc1 (stereo not drawn),11.2 µM (active),–
